# Source: PubChem BioAssay AID1159580 (chemical genetic matrix, 2015)
# Among all 5,500 compounds or so, about 2,000 (36%) were called active. About 18% were inconclusive and are not listed. The list shows a part of the results. Values without a mark were called inactive. Rule as the data show it: active = normalized growth mostly below about 0.91 (no sharp cut-off); inconclusive = no clear call, values can overlap the other calls; inactive = mostly above about 0.92.
# Assay: chemical genetic growth profiling, strain panel (AID 1159580);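 also: tested at 20 µM; growth read once vehicle control cultures reached saturation at 30 °C; 1 = growth at the plate median or of vehicle wells; lower values mean less growth of the strain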
# Conditions: growth OD
smiles,measurement,setting,value
CC(=O)O[C@]1(C(C)=O)CCC2C3C[C@H](C)C4=CC(=O)CC[C@]4(C)C3CC[C@@]21C (stereo partly drawn),normalized growth,"S. cerevisiae deletion strains, locus YJR075W, strain HOC1, hits give low values",0.99
same,normalized growth,"S. cerevisiae deletion strains, locus YKL009W, strain mrt4, hits give low values",0.973
same,normalized growth,"S. cerevisiae deletion strains, locus YKL068W, hits give low values",0.971
same,normalized growth,"S. cerevisiae deletion strains, locus YKL085W, strain MDH1 (second series), hits give low values",0.977
same,normalized growth,"S. cerevisiae deletion strains, locus YKL085W, strain MDH1, hits give low values",0.977
same,normalized growth,"S. cerevisiae deletion strains, locus YKL160W, strain elf1, hits give low values",0.911
same,normalized growth,"S. cerevisiae deletion strains, locus YKL190W, strain CNB1, hits give low values",0.989
same,normalized growth,"S. cerevisiae deletion strains, locus YKR001C, strain vps1, hits give low values",0.956
same,normalized growth,"S. cerevisiae deletion strains, locus YKR026C, strain gcn3, hits give low values",0.981
same,normalized growth,"S. cerevisiae deletion strains, locus YKR091W, strain srl3, hits give low values",0.959
same,normalized growth,"S. cerevisiae deletion strains, locus YLL001W, strain dnm1, hits give low values",0.894 (active)
same,normalized growth,"S. cerevisiae deletion strains, locus YLL026W, hits give low values",0.976
same,normalized growth,"S. cerevisiae deletion strains, locus YLL041C, strain sdh2, hits give low values",0.968
same,normalized growth,"S. cerevisiae deletion strains, locus YLR027C, strain aat2, hits give low values",0.976
same,normalized growth,"S. cerevisiae deletion strains, locus YLR039C, strain RIC1, hits give low values",1.05
same,normalized growth,"S. cerevisiae deletion strains, locus YLR058C, strain SHM2, hits give low values",0.979
same,normalized growth,"S. cerevisiae deletion strains, locus YLR102C, strain apc9, hits give low values",0.989
same,normalized growth,"S. cerevisiae deletion strains, locus YLR113W, strain HOG1, hits give low values",0.965
same,normalized growth,"S. cerevisiae deletion strains, locus YLR221C, strain rsa3, hits give low values",0.9 (active)
same,normalized growth,"S. cerevisiae deletion strains, locus YLR258W, strain gsy2, hits give low values",0.949
same,normalized growth,"S. cerevisiae deletion strains, locus YLR262C, strain YPT6 (second series), hits give low values",0.815 (active)
same,normalized growth,"S. cerevisiae deletion strains, locus YLR262C, strain YPT6, hits give low values",0.957
same,normalized growth,"S. cerevisiae deletion strains, locus YLR268W, strain sec22, hits give low values",0.977
same,normalized growth,"S. cerevisiae deletion strains, locus YLR320W, strain mms22, hits give low values",0.875 (active)
same,normalized growth,"S. cerevisiae deletion strains, locus YLR330W, strain CHS5, hits give low values",0.988
same,normalized growth,"S. cerevisiae deletion strains, locus YLR342W, strain FKS1 (second series), hits give low values",0.984
same,normalized growth,"S. cerevisiae deletion strains, locus YLR342W, strain FKS1, hits give low values",0.948
same,normalized growth,"S. cerevisiae deletion strains, locus YLR357W, strain rsc2, hits give low values",0.939
same,normalized growth,"S. cerevisiae deletion strains, locus YLR370C, strain arc18, hits give low values",0.925
same,normalized growth,"S. cerevisiae deletion strains, locus YLR371W, strain rom2, hits give low values",0.985
same,normalized growth,"S. cerevisiae deletion strains, locus YLR384C, strain iki3, hits give low values",0.977
same,normalized growth,"S. cerevisiae deletion strains, locus YLR418C, strain cdc73, hits give low values",0.829 (active)
same,normalized growth,"S. cerevisiae deletion strains, locus YML016C, strain PPZ1, hits give low values",0.996
same,normalized growth,"S. cerevisiae deletion strains, locus YML032C, strain rad52, hits give low values",0.984
same,normalized growth,"S. cerevisiae deletion strains, locus YML120C, strain ndi1, hits give low values",0.916
same,normalized growth,"S. cerevisiae deletion strains, locus YML124C, strain tub3, hits give low values",0.986
same,normalized growth,"S. cerevisiae deletion strains, locus YMR058W, strain fet3, hits give low values",0.968
same,normalized growth,"S. cerevisiae deletion strains, locus YMR078C, strain ctf18, hits give low values",0.97
same,normalized growth,"S. cerevisiae deletion strains, locus YMR125W, strain sto1, hits give low values",0.947
same,normalized growth,"S. cerevisiae deletion strains, locus YMR129W, hits give low values",0.972
same,normalized growth,"S. cerevisiae deletion strains, locus YMR205C, strain PFK2, hits give low values",0.906
same,normalized growth,"S. cerevisiae deletion strains, locus YMR223W, strain ubp8, hits give low values",0.917
same,normalized growth,"S. cerevisiae deletion strains, locus YMR231W, strain pep5, hits give low values",0.978
same,normalized growth,"S. cerevisiae deletion strains, locus YMR263W, strain SAP30, hits give low values",0.989
same,normalized growth,"S. cerevisiae deletion strains, locus YMR307W, strain GAS1, hits give low values",0.992
same,normalized growth,"S. cerevisiae deletion strains, locus YNL067W, strain RPL9B, hits give low values",0.993
same,normalized growth,"S. cerevisiae deletion strains, locus YNL071W, strain lat1, hits give low values",0.876 (active)
same,normalized growth,"S. cerevisiae deletion strains, locus YNL153C, strain GIM3, hits give low values",0.983
same,normalized growth,"S. cerevisiae deletion strains, locus YNL183C, strain NPR1, hits give low values",0.951
same,normalized growth,"S. cerevisiae deletion strains, locus YNL209W, strain ssb2, hits give low values",0.958
same,normalized growth,"S. cerevisiae deletion strains, locus YNL233W, strain BNI4, hits give low values",0.989
same,normalized growth,"S. cerevisiae deletion strains, locus YNL248C, strain rpa49, hits give low values",0.955
same,normalized growth,"S. cerevisiae deletion strains, locus YNL250W, strain rad50, hits give low values",0.986
same,normalized growth,"S. cerevisiae deletion strains, locus YNL271C, strain bni1, hits give low values",0.969
same,normalized growth,"S. cerevisiae deletion strains, locus YNL298W, strain CLA4, hits give low values",0.953
same,normalized growth,"S. cerevisiae deletion strains, locus YNL307C, strain MCK1, hits give low values",0.914
same,normalized growth,"S. cerevisiae deletion strains, locus YNL322C, strain KRE1 (second series), hits give low values",0.962
same,normalized growth,"S. cerevisiae deletion strains, locus YNR049C, strain mso1, hits give low values",0.974
same,normalized growth,"S. cerevisiae deletion strains, locus YNR052C, strain pop2, hits give low values",0.994
same,normalized growth,"S. cerevisiae deletion strains, locus YOL012C, strain htz1",1.07
same,normalized growth,"S. cerevisiae deletion strains, locus YOL147C, strain pex11, hits give low values",0.983
same,normalized growth,"S. cerevisiae deletion strains, locus YOR001W, strain rrp6, hits give low values",1.01
same,normalized growth,"S. cerevisiae deletion strains, locus YOR061W, strain CKA2, hits give low values",0.987
same,normalized growth,"S. cerevisiae deletion strains, locus YOR069W, strain VPS5, hits give low values",0.984
same,normalized growth,"S. cerevisiae deletion strains, locus YOR070C, strain gyp1, hits give low values",0.967
same,normalized growth,"S. cerevisiae deletion strains, locus YOR080W, strain dia2, hits give low values",0.97
same,normalized growth,"S. cerevisiae deletion strains, locus YOR083W, strain WHI5, hits give low values",0.927
same,normalized growth,"S. cerevisiae deletion strains, locus YOR106W, strain vam3, hits give low values",0.95
same,normalized growth,"S. cerevisiae deletion strains, locus YOR136W, strain idh2, hits give low values",1
same,normalized growth,"S. cerevisiae deletion strains, locus YOR144C, strain elg1, hits give low values",0.997
same,normalized growth,"S. cerevisiae deletion strains, locus YOR184W, strain ser1, hits give low values",0.875
same,normalized growth,"S. cerevisiae deletion strains, locus YOR231W, strain MKK1, hits give low values",0.998
same,normalized growth,"S. cerevisiae deletion strains, locus YOR265W, strain rbl2, hits give low values",0.986
same,normalized growth,"S. cerevisiae deletion strains, locus YOR270C, strain vph1, hits give low values",0.867
same,normalized growth,"S. cerevisiae deletion strains, locus YOR290C, strain snf2, hits give low values",0.873
same,normalized growth,"S. cerevisiae deletion strains, locus YOR316C, strain cot1, hits give low values",0.986
same,normalized growth,"S. cerevisiae deletion strains, locus YPL051W, strain arl3, hits give low values",0.937
same,normalized growth,"S. cerevisiae deletion strains, locus YPL055C, strain LGE1, hits give low values",0.963
same,normalized growth,"S. cerevisiae deletion strains, locus YPL078C, strain atp4, hits give low values",0.939
same,normalized growth,"S. cerevisiae deletion strains, locus YPL106C, strain sse1, hits give low values",0.991
same,normalized growth,"S. cerevisiae deletion strains, locus YPL240C, strain hsp82, hits give low values",0.967
same,normalized growth,"S. cerevisiae deletion strains, locus YPL256C, strain CLN2, hits give low values",1
same,normalized growth,"S. cerevisiae deletion strains, locus YPR119W, strain clb2, hits give low values",0.986
same,normalized growth,"S. cerevisiae deletion strains, locus YPR141C, strain kar3, hits give low values",0.954
same,normalized growth,"S. cerevisiae deletion strains, locus YPR163C, strain tif3, hits give low values",0.982
same,normalized growth,"S. cerevisiae deletion strains, locus YPR167C, strain met16, hits give low values",0.982
same,normalized growth,"S. cerevisiae deletion strains, strain wtn01, hits give low values",0.955
same,normalized growth,"S. cerevisiae strains, strain wild type, hits give low values",0.991
